The test system of one assay is F380Y. Kind of assay: modulators of BK channel variants, profiling panel, selectivity assay, cell-based, U2OS BacMam, thallium flux, beta subunits (AID 1259406).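 Further: initial slope of Thallos dye fluorescence rise after thallium is added; log ratio against the mean of 0.3% DMSO vehicle wells on the same plate.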 To be noted: at 30 µM.
The subject of a further assay is F380Y/beta1. The description is as above. To be noted: at 30 µM.

“And” between values parts separate entries of the source, which are not always exact repeats. Equal entries are not always repeated. A number with no mark means an inactive call. The source made the active and inactive calls.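 How the source made its calls: active means thallium flux through the channel raised or lowered by more than 3 SD from vehicle-only wells, actives on both sides; inactive means the rest.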

The record followed here is PubChem BioAssay.

With `COc1cc(OC)c(C(=O)CCCN2CCCC2)c(OC)c1`, the values for the log fold change Tl+ flux in the assay with F380Y and in the assay with F380Y/beta1 were -0.00984 and -0.00851, respectively.

Turning to `CC(C)(C)NC(=O)[C@@H]1CN(Cc2cccnc2)CCN1C[C@@H](O)C[C@@H](Cc1ccccc1)C(=O)N[C@H]1c2ccccc2C[C@H]1O`, the results for the log fold change Tl+ flux with F380Y and in the assay on F380Y/beta1 were -0.012 and -0.0545, respectively.

Consider `Cc1[nH]c(=O)c(C#N)cc1-c1ccncc1`, for which the log fold change Tl+ flux in the assay on F380Y is 0.00987; in the assay with F380Y/beta1 it was -0.00723.

For the molecule `Nc1ccn([C@H]2CC[C@@H](CO)O2)c(=O)n1`, the log fold change Tl+ flux with F380Y is 0.0263; in the assay on F380Y/beta1 it was 0.0264.

Turning to `CC(C(=O)O)c1ccc(CC2CCCC2=O)cc1` (stereo unspecified), the log fold change Tl+ flux in the assay with F380Y is -0.0107; in the assay on F380Y/beta1 it was -0.0699.

Turning to `CN(CCCN1c2ccccc2CCc2ccccc21)CC(=O)c1ccc(Cl)cc1`, the log fold change Tl+ flux was -0.0806 in the assay on F380Y and -0.0237 in the assay with F380Y/beta1.

Regarding `O=C(NCCO[N+](=O)[O-])c1cccnc1`, the values for the log fold change Tl+ flux in the assay on F380Y and in the assay with F380Y/beta1 were 0.0612 and 0.00537, respectively.

`Cc1nc2n(c(=O)c1CCN1CCC(c3noc4cc(F)ccc34)CC1)CCCC2`: the log fold change Tl+ flux in the assay on F380Y was 0.0311; in the assay with F380Y/beta1, -0.00468.

Turning to `CC(C)[C@H](N)C(=O)OCCOCn1cnc2c(=O)[nH]c(N)nc21`, the log fold change Tl+ flux is -0.0232 in the assay on F380Y and -0.0206 in the assay with F380Y/beta1.

Take `COC1=C(OC)C(=O)C(CCCCCCCCCCO)=C(C)C1=O`: the log fold change Tl+ flux in the assay on F380Y is -0.163 (active); in the assay with F380Y/beta1 it was 0.138 (active).

Regarding `CCCN1CCCC[C@H]1C(=O)Nc1c(C)cccc1C`, the log fold change Tl+ flux with F380Y was 0.0271; in the assay on F380Y/beta1, 0.0176.

In the case of `CN(CCOc1ccc(NS(C)(=O)=O)cc1)CCc1ccc(NS(C)(=O)=O)cc1`, the values for the log fold change Tl+ flux in the assay on F380Y and in the assay with F380Y/beta1 were 0.0506 and 0.0264, respectively.

For the molecule `Cn1c(NCCN(CCO)CCCc2ccc([N+](=O)[O-])cc2)cc(=O)n(C)c1=O`, the log fold change Tl+ flux in the assay on F380Y is -0.0604; with F380Y/beta1 it was -0.0554.

In the case of `Clc1ccc2nsnc2c1NC1=NCCN1`, the log fold change Tl+ flux is -0.038 in the assay with F380Y and -0.0369 in the assay with F380Y/beta1.

On to `COc1ccccc1N1CCN(CC(O)COc2cccc3ccccc23)CC1` (stereo unspecified), for which the log fold change Tl+ flux with F380Y is -0.03; in the assay with F380Y/beta1, -0.0336.

Take `O=C(O)/C=C/c1ccc(Cn2ccnc2)cc1`: the log fold change Tl+ flux in the assay on F380Y is 0.00524; with F380Y/beta1, 0.0144.

For `CCN1CCCC1CNC(=O)c1cc(S(=O)(=O)CC)c(N)cc1OC` (stereo unspecified), the log fold change Tl+ flux was 0.00396 with F380Y and 0.016 with F380Y/beta1.

For the molecule `COCc1c(C(C)C)nc(C(C)C)c(/C=C/[C@@H](O)C[C@@H](O)CC(=O)O)c1-c1ccc(F)cc1`, the log fold change Tl+ flux with F380Y is 0.216 (active); with F380Y/beta1 it was 0.473 (active).

With `CC(C)(C(=O)c1cccnc1)c1cccnc1`, the log fold change Tl+ flux in the assay on F380Y is -0.0599; in the assay on F380Y/beta1 it was 0.0309.

In the case of `CCOC(=O)[C@H](CCc1ccccc1)N[C@@H](C)C(=O)N1[C@H](C(=O)O)C[C@@H]2CCC[C@@H]21`, the log fold change Tl+ flux in the assay on F380Y is -0.0209 and 0.0487; with F380Y/beta1, -0.00638 and 0.058.

For `CCCN[C@H]1CCc2nc(N)sc2C1`, the log fold change Tl+ flux in the assay on F380Y is 0.0634 and -0.0393; in the assay with F380Y/beta1, 0.0248.

For `CN1CCN(c2c(F)cc3c(=O)c(C(=O)O)cn4c3c2SCC4)CC1`, the log fold change Tl+ flux is 0.0311 with F380Y and 0.0284 in the assay with F380Y/beta1.

For `CN(C)CC[C@@H](c1ccc(Cl)cc1)c1ccccn1`, the log fold change Tl+ flux was 0.112 (active) in the assay with F380Y and 0.0236 in the assay with F380Y/beta1.

As to `COc1cc(C(=O)NS(=O)(=O)c2ccccc2C)ccc1Cc1cn(C)c2ccc(NC(=O)OC3CCCC3)cc12`, the log fold change Tl+ flux in the assay on F380Y is 0.278 (active); in the assay with F380Y/beta1 it was 0.461 (active).

As for `C[C@]12C[C@H](O)[C@H]3[C@@H](CCC4=CC(=O)CC[C@@]43C)[C@@H]1CC[C@@H]2C(=O)CO`, the log fold change Tl+ flux was 0.0367 in the assay on F380Y and 0.0921 in the assay with F380Y/beta1.

Turning to `CCN(CC)CC1CCCCN1CC(=O)N1c2ccccc2C(=O)Nc2cccnc21` (stereo unspecified), the log fold change Tl+ flux was -0.00678 in the assay with F380Y and 0.0276 in the assay on F380Y/beta1.

On to `N#Cc1ccc(C(c2ccc(C#N)cc2)n2cncn2)cc1`, for which the log fold change Tl+ flux in the assay with F380Y was -0.0169; with F380Y/beta1 it was 0.0204.

On to `CCOC(=O)O[C@]1(C(=O)OCCl)CC[C@H]2[C@@H]3CCC4=CC(=O)C=C[C@]4(C)[C@H]3[C@@H](O)C[C@@]21C`, for which the values for the log fold change Tl+ flux with F380Y and in the assay on F380Y/beta1 were -0.0169 and -0.0185, respectively.

In the case of `CC(Oc1c(Cl)cccc1Cl)C1=NCCN1` (stereo unspecified), the log fold change Tl+ flux is 0.00819 in the assay on F380Y and -0.000881 with F380Y/beta1.

Consider `CCCOc1ccc(C(=O)OCCN(CC)CC)cc1N`, for which the log fold change Tl+ flux was 0.0362 with F380Y and -0.0262 in the assay on F380Y/beta1.

Take `CCN(CC)CCNC(=O)c1cc(Cl)c(N)cc1OC`: the log fold change Tl+ flux is -0.00476 in the assay with F380Y and -0.00572 with F380Y/beta1.

`CN(C/C=C/C#CC(C)(C)C)Cc1cccc2ccccc12`: the log fold change Tl+ flux was -0.0709 with F380Y and -0.00172 in the assay on F380Y/beta1.

In the case of `O=C1CCc2ccc(OCCCCN3CCN(c4cccc(Cl)c4Cl)CC3)cc2N1`, the values for the log fold change Tl+ flux with F380Y and in the assay with F380Y/beta1 were 0.0772 and 0.0377, respectively.
